Screen size: about 13,000 compounds; about 3,200 (25%) showed an effect of 50% or more. Some of the results follow.

The test system of this assay is P. falciparum stage V gametocytes. Also on record: BacTiter-Glo ATP luminescence viability of purified stage V gametocytes in 384-well plates, per cent inhibition versus DMSO. The conditions noted are these: 48 h, 5 µM; inhibitor.
As for `c1ccc(CNc2cc(-c3ccccn3)nc(-c3ccccn3)n2)cc1` [TCMDC-125421], the “% Inhibition” value amounted to -1.689%. The result for `CS(=O)(=O)NCCCNCc1ccc(-c2cccc(-c3nc4ccc(C(F)(F)F)cc4[nH]3)c2)cc1` [TCMDC-133087] reads 6.297%; that for `NC(N)=NN=CC(=O)Nc1ccc(Cl)c(Cl)c1` [TCMDC-137466], -3.448%; that for `O=C(Cc1cnc[nH]1)Nc1cccc(-c2ccc(-c3nc4ccccc4[nH]3)cc2)c1` [TCMDC-136947], 6.174%. As for `O=C(NCc1cccc(C(F)(F)F)c1)c1ccc(CNC(=O)c2ccc(O)c(-c3ccc(Cl)c(Cl)c3)c2)cc1` [TCMDC-140834], the figure is 9.818%. As to `CN1CCC(NCc2cccc(-c3nn(C)c4nc(NC5CCCC5)ncc34)c2)CC1` [TCMDC-134840], the “% Inhibition” value is recorded as 110.3%. As for `COc1ccc(CNCc2ccc(-c3cccc(-c4nc5cccc(C)c5[nH]4)c3)cc2)cc1.O=C(O)C(F)(F)F` [TCMDC-132729], the figure is 40.55%; as for `O=C(C=Cc1ccc(Cl)c(Cl)c1)NCCCCCN1CCC(CCNC(=O)/C=C/c2ccccc2)CC1` [TCMDC-139566], 81.69%; as for `CN(C)CCOc1cccc(-c2cnc(N)c(-c3nc4ccc(S(C)(=O)=O)cc4[nH]3)c2)c1` [TCMDC-133722], 17.79%. The result for `OC(c1ccc2ccccc2c1)C1CN(CCc2ccccc2)CCC1(O)c1ccccc1` (stereo not drawn) [TCMDC-131995] reads 4.082%. As for `Cc1ccc(OCC2CCN(c3ncc(C(=O)NCCCN4CCCC4=O)cc3Cl)CC2)cc1` [TCMDC-134056], the figure is 53.1%. In the case of `CCSc1ccccc1COc1c(C)nc(N)nc1N` [TCMDC-131359], the “% Inhibition” value amounted to 18.44%. As for `N#Cc1ccc(N(CC(=O)NCCc2ccccc2)CC2CC2)c2ccccc12` [TCMDC-135574], the figure is -1.825%. On to `Cc1cc(N2CCCC2)nc(Nc2ccc(NC(=O)c3ccc4c(c3)OCO4)cc2)n1` [TCMDC-124955], for which the “% Inhibition” value is -35.01%. In the case of `COc1ccc(CN(C)Cc2ccc(NC(=O)c3cccc4c(=O)c5cccc(C)c5[nH]c34)cc2)cc1OC` [TCMDC-131852], the “% Inhibition” value is reported as 2.818%.

As for `Clc1ncccc1-c1nc(NCCC(c2ccccc2)c2ccccc2)no1` [TCMDC-134181], the “% Inhibition” value stood at 13.92%. As for `c1ccc(CN2CCC(NCc3ccccc3-c3cccc(CNCc4ccc5c(c4)OCO5)c3)CC2)cc1` [TCMDC-140474], the “% Inhibition” value is 47.21%.

Consider `CNC(=O)C1Cc2c([nH]c3cc(Br)ccc23)C2(CCN(CCc3ccccc3)CC2)N1` (stereo not drawn) [TCMDC-141261], for which the “% Inhibition” value is 85.59%. In the case of `CN1CCN(c2ccnc3ccc(NC(=O)Nc4ccc(Br)cc4)cc23)CC1` [TCMDC-139324], the “% Inhibition” value was -20.3%. With `O=C(NC1CC1)c1cnc(N2CCC(OCc3ccccc3)CC2)c(Cl)c1` [TCMDC-134610], the “% Inhibition” value was 14.6%. Turning to `O=S(=O)(Nc1ccc2nccc(N3CCNCC3)c2c1)c1ccc2c(Cl)cccc2c1` [TCMDC-139383], the “% Inhibition” value is 15.64%. As for `O=C(CCc1cnc[nH]1)Nc1cccc(-c2ccc(-c3nc4ccccc4[nH]3)cc2)c1` [TCMDC-132155], the figure is 31.89%; as for `CC[C@H](C)CNC(=O)c1cccc(-c2cccc(CNCC3CNCCCO3)c2)n1` (stereo partly drawn) [TCMDC-134217], 48.98%. As for `CC(=O)OC[C@H]1O[C@@H](C#Cc2ccccc2)[C@H](OC(C)=O)[C@@H](OC(C)=O)[C@@H]1OC(C)=O` [TCMDC-131801], the “% Inhibition” value came to 35.52%. The result for `CCCN(CC1CC1)c1nc(C)nc2c(-c3ccccc3)cc(C)cc12` [TCMDC-138123] reads 91.17%.

With `FC(F)(F)c1ccc(CNCC2CCN(Cc3ccc4c(c3)OCO4)CC2)cc1` [TCMDC-141674], the “% Inhibition” value came out at 9.475%. The result for `Cc1cccc2nc(-c3cccc(-c4cccc(C(=O)NCCc5cn(C)cn5)c4)c3)[nH]c12` [TCMDC-132494] reads -97.59%; that for `COc1ccc(Br)cc1/C=C/C(=O)Nc1ccc(C2CCN(C)CC2)cc1` [TCMDC-133711], 12.54%; that for `O=C(Nc1ccc(C(F)(F)F)cc1)c1cccc(S(=O)(=O)NC2CCN(CC3CCCCC3)C2)c1` (stereo not drawn) [TCMDC-132485], -55.81%. As for `O=C(NCCN1CCCC1)c1cccc(-c2ccc(-c3nc4ccc(C(F)(F)F)cc4[nH]3)cc2)c1` [TCMDC-132322], the figure is -42.59%; as for `CCOc1ccc(C2CCN(CCCCNC(=O)c3ccc(NC(=O)c4ccc(Cl)cc4)cc3)CC2)c(CC)c1` [TCMDC-138357], 26.78%; as for `CCN(CC)CCN(Cc1ccc(-c2ccc(C(F)(F)F)cc2)cc1)C(=O)Cn1c(CCc2cccc(F)c2F)cc(=O)cc1-c1ccccc1` [TCMDC-141688], 100.1%. On to `Cc1cc(N)nc2ccc(-c3ccc(CCN)cc3)cc12` [TCMDC-137786], for which the “% Inhibition” value was determined as 103.4%. As for `CC1CN(c2cnn(Cc3ccc(NC(=O)Nc4ccc(-c5ccccc5)cc4)cc3)c(=O)c2Cl)CC(C)N1` (stereo not drawn) [TCMDC-141940], the figure is 80.37%. The result for `CC[C@H](C)CNC(=O)c1ccc(-c2cccc(CN3CCC(N4CCCC4)CC3)c2)nc1` [TCMDC-134222] reads 28.35%; that for `CCNc1cc(C)nc(Nc2ccc(NC(=O)c3ccc(OC)c(OC)c3)cc2)n1` [TCMDC-124987], 8.373%. `COc1cc(CNC2Cc3ccccc3C2)ccc1Oc1ccc2nc[nH]c2c1` [TCMDC-133481]: the “% Inhibition” value was -19.03%. For `c1cc(C2=N[C@H]3CCCC[C@@H]3N2)ccc1OCCCOc1ccc(C2=N[C@@H]3CCCC[C@H]3N2)cc1` [TCMDC-137803], the “% Inhibition” value is given as 109.5%. For `COc1ccc(-c2nnc(Sc3ccc(C#N)c([N+](=O)[O-])c3)n2CC(C)C)cc1` [TCMDC-135584], the “% Inhibition” value was 36.77%. With `COc1ccc(CNCCCCCCNCCc2ccc(Cl)cc2)cc1OC` [TCMDC-131282], the “% Inhibition” value was 88.88%. The result for `CCOC(=O)C1=C(C)NC2=C(C(=O)C(C(=O)OC)C(C)C2)C1c1cc(Br)c(OCC)c(OC)c1` (stereo not drawn) [TCMDC-125139] reads 94.17%; that for `O=C(Nc1ccc(-c2ccc(-c3nc4ccccc4[nH]3)s2)cc1)Nc1ccc(Cl)c(Cl)c1` [TCMDC-133283], 1.039%; that for `O=C(/C=C/c1cccc(OC(F)(F)F)c1)NCCCCCN1CCC(c2c[nH]c3ccccc23)CC1` [TCMDC-139190], -40.78%. As for `OC(CNCc1ccccc1OC(F)F)c1cccc(C(F)(F)F)c1` (stereo not drawn) [TCMDC-140395], the figure is 21.35%; as for `CC(C)N1CCC(NC(=O)N2CCCN(c3ncnc4cc(-c5ccc(Cl)cc5)sc34)CC2)CC1` [TCMDC-134390], -12.69%.

`O=C(NCc1cccc(C(F)(F)F)c1)C(c1cc2ccccc2o1)N1CCN(C(c2ccccc2)c2ccccc2)CC1` (stereo not drawn) [TCMDC-141008]: the “% Inhibition” value turned out to be 8.041%.

As to `C=CCOC(=O)N1CCC(CNCc2ccc(-c3cccc(-c4nc5cc(F)ccc5[nH]4)c3)cc2)C1.O=C(O)C(F)(F)F` (stereo not drawn) [TCMDC-133044], the “% Inhibition” value was 2.158%. Turning to `N#Cc1ccc(N2CCN(C(=O)c3cccc(-c4noc(C(F)(F)F)n4)c3)CC2)nc1` [TCMDC-132424], the “% Inhibition” value was 8.571%. For the molecule `COc1cc2c(Nc3cccc(NC(=O)c4ccccc4)c3)ncnc2cc1OCCCN1CCOCC1` [TCMDC-135174], the “% Inhibition” value was 18.79%. In the case of `O=C(Cc1ccc(Cl)cc1)NC1CCN(c2ccnc3cc(Cl)ccc23)C1` (stereo not drawn) [TCMDC-133399], the “% Inhibition” value was -11.42%. The result for `CC(C)(C)c1ccc(C(=O)Nc2cccc(Nc3c(C(=O)NCc4cccc(C(F)(F)F)c4)cnc4c(O)cccc34)c2)cc1.O=C(O)C(F)(F)F` [TCMDC-139610] reads 57.39%; that for `O=C(NC12CC3CC(CC(C3)C1)C2)C(=O)c1c[nH]c2ccccc12` [TCMDC-123481], -3.925%; that for `COc1ccc(NC(=O)CCNc2cc(C)nc(NCCOc3ccccc3)n2)cc1` [TCMDC-134876], 16.63%.

For the molecule `CO/C(=C\C=C\c1cc2cc(Cl)c(Cl)cc2[nH]1)C(=O)NC1CCN(CCCc2ccccc2)CC1` [TCMDC-139657], the “% Inhibition” value was 70.65%. The result for `Cc1cc(CN2CC[C@H](NC(=O)c3ccc(Cl)c(Cl)c3)C2)ccc1OCCN1CCCC1` [TCMDC-140279] reads -2.29%; that for `COc1ccc(CCCON2C(N)=NC(N)=NC2(C)C)cc1` [TCMDC-131693], 15.23%.

As to `CN1C2CCC1c1cc(NC(=O)c3cc(-c4ccc(Cl)cc4)cs3)ccc12` (stereo not drawn) [TCMDC-134192], the “% Inhibition” value is -60.68%. Take `CCCN1CCC=C(c2cccc(Nc3nccc(Nc4cc(OC)ccc4C)n3)c2)C1` [TCMDC-138668]: the “% Inhibition” value is listed as 37.96%. As for `CCNC(=O)c1cc(S(=O)(=O)N2CCN(c3ccccn3)CC2)cs1` [TCMDC-124848], the figure is 88.58%; as for `COc1cc(C)nc2ccc(NC(=O)Nc3ccccc3[N+](=O)[O-])cc12` [TCMDC-139396], 3.442%; as for `NC1=NC(c2ccccc2)(c2ccccc2)C(=O)N1CCCCc1ccccc1` [TCMDC-136488], 3.475%.

As to `Cc1ccc(Cn2ncc(N3CCCNCC3)c(Cl)c2=O)cc1NC(=O)Nc1ccc(-c2ccccc2)cc1` [TCMDC-141924], the “% Inhibition” value is listed as 99.19%. As for `COC(=O)C1(NC(=O)c2ccc(-n3nc(C)c(-c4ccccc4)c3N)cc2)CCCC1` [TCMDC-134041], the figure is 30.38%. As for `C=CCc1ccccc1OCC(O)CN(C1CCCCC1)C1CCCCC1` (stereo not drawn) [TCMDC-123906], the figure is -42.05%; as for `Cc1cccc(C(=O)Nc2ccc(N3CCCN(Cc4cccc(O)c4)CC3)cc2)c1` [TCMDC-134958], -89.08%. The result for `OC(c1n[nH]c(=S)n1-c1ccccc1)C(O)c1n[nH]c(=S)n1-c1ccccc1` (stereo not drawn) [TCMDC-125763] reads 1.463%; that for `Cc1cccc2[nH]c(-c3cccc(-c4ccc(NC(=O)C(C)CN5CCOCC5)cc4)c3)nc12` (stereo not drawn) [TCMDC-137138], 85.59%; that for `CCOc1cc(OCC)c2ccccc2c1CNCCCCCCNCc1c(OCC)cc(OCC)c2ccccc12` [TCMDC-137982], 121.9%.

Regarding `Fc1ccccc1COc1ccc(Nc2ncnc3ccc(-c4nnc(C(F)(F)F)o4)cc23)cc1Cl` [TCMDC-138161], the “% Inhibition” value was 24.13%.
